This passage reports outcome results from PubChem BioAssay AID624137 (Broad Institute, 2012).

Hit rate of the full screen: of about 31,000 compounds, about 360 (1.2%) were called active. The rule behind the calls is not given here. Only a selection was taken, and actives are over-represented in it overall.

For the assay, the target named is DNA-binding protein inhibitor ID-4 (Homo sapiens) (UniProt P47928). The experiment in a line: PubChem AID 624137.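 Note: a binder raises fluorescence above local background on the spot.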 Conditions: small molecule microarray, Flag-ID4 binding, fluorescence F/B.
DNA-binding protein inhibitor ID-4 (Homo sapiens), sequence (P47928 whole entry, looked up): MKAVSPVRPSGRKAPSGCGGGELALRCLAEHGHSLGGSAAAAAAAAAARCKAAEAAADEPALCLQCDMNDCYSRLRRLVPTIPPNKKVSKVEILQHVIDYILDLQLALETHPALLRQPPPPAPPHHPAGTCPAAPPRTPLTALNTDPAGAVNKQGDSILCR
With `CO[C@@H](CN(C)C(=O)c1cnccn1)[C@@H](C)CN([C@@H](C)CO)S(=O)(=O)c1ccc(F)cc1`, the compound was classed as inactive.
For the compound `CC(=O)Nc1sccc1C(=O)NCc1ccco1`, the call was inactive.
As for `O=C(c1cccc(S(=O)(=O)N2CCOCC2)c1)N(Cc1ccccc1)c1ccccn1`, the entry is “inactive”; as for `C[C@@H]1CN([C@@H](C)CO)S(=O)(=O)c2ccc(C#CCC3CCCC3)cc2O[C@@H]1CN(C)C`, “inactive”.
As to `C[C@H](CO)N1C[C@H](C)[C@H](CN(C)C(=O)Nc2ccc(F)cc2)Oc2ccc(NC(=O)Cc3cn(C)c4ccccc34)cc2CC1=O`, the call was active.
The same measure for `C[C@H](CO)N1C[C@H](C)[C@H](CN(C)C(=O)c2ccncc2)Oc2cc(C#CC3(O)CCCC3)ccc2S1(=O)=O`: “inactive”; for `CCC1=NN(C(=O)C(C)C)C(O)(c2ccc(Br)cc2)C1` (stereo not drawn): “inactive”; for `CCCN(C)C[C@H]1Oc2cc(-c3ccc(C)cc3)ccc2S(=O)(=O)N([C@H](C)CO)C[C@H]1C`: “inactive”.
Take `C[C@H](CO)N1C[C@H](C)[C@@H](CN(C)C(=O)c2cnccn2)Oc2ncc(-c3ccccc3F)cc2C1=O`: the outcome was inactive.
Consider `C[C@@H]1CN([C@@H](C)CO)S(=O)(=O)c2ccc(C#CCN(C)C)cc2O[C@@H]1CN(C)CC1CC1`, for which the call was inactive.
On to `O=C(C[C@H]1CC[C@H](NS(=O)(=O)c2ccccc2)[C@H](CO)O1)NCc1ccncn1`, for which the compound was called inactive.
Regarding `CCC(=O)N(C)C[C@H]1Oc2cc(/C=C/c3ccccc3)ccc2S(=O)(=O)N([C@H](C)CO)C[C@H]1C`, the result was inactive.
The same measure for `COc1ccc(CNC(=O)C[C@@H]2C=C[C@@H](NC(=O)c3ccc4c(c3)OCO4)[C@@H](CO)O2)cc1`: “inactive”.
On to `C[C@H]1CN([C@@H](C)CO)C(=O)c2cc(C#Cc3ccccc3F)cnc2O[C@H]1CN(C)C`, for which the call was inactive.
Turning to `CCCC#Cc1ccc2c(c1)O[C@@H](CN(C)S(=O)(=O)c1cccc(OC)c1)[C@H](C)CN([C@@H](C)CO)S2(=O)=O`, the compound was classed as inactive.
For the compound `C[C@@H]1CN([C@@H](C)CO)S(=O)(=O)c2ccc(-c3cccc(C#N)c3)cc2O[C@@H]1CN(C)Cc1cccc(F)c1`, the call was inactive.
Turning to `O=C(C[C@@H]1CC[C@@H](NS(=O)(=O)c2ccc(F)cc2)[C@H](CO)O1)NCc1ccc(Cl)c(Cl)c1`, the compound was called inactive.
As to `O=C(OCCN1CCCCC1)c1cccc(COc2ccc3ccccc3c2)c1`, the result was inactive.
Regarding `CO[C@H](CN(C)S(=O)(=O)c1ccc(C)cc1)[C@@H](C)CN(Cc1ccccc1Cl)[C@@H](C)CO`, the call was inactive.
As to `CCCN(C)C[C@@H]1Oc2ncc(-c3ccccc3F)cc2C(=O)N([C@@H](C)CO)C[C@@H]1C`, the result was inactive.
For `C[C@H](O)C#Cc1cnc2c(c1)C(=O)N([C@H](C)CO)C[C@@H](C)[C@H](CN(C)CC1CCCCC1)O2`, the result was inactive.
As for `COc1ccccc1S(=O)(=O)N[C@@H]1C=C[C@H](CC(=O)N2CCOCC2)O[C@@H]1CO`, the entry is “inactive”.
Take `C[C@@H]1CN([C@H](C)CO)S(=O)(=O)c2ccc(C#CCN(C)C)cc2O[C@@H]1CN(C)C`: the compound was classed as inactive.
As to `CN1CCN(C(=O)C[C@H]2CC[C@@H](NC(=O)c3ccc4c(c3)OCO4)[C@H](CO)O2)CC1`, the outcome was inactive.
The same measure for `COC(=O)c1ccccc1NC(=O)CN(c1ccc2c(c1)OCCO2)S(C)(=O)=O`: “inactive”; for `C[C@H](CO)N1C[C@H](C)[C@H](CN(C)CC2CCCC2)Oc2ncc(-c3ccc(F)cc3)cc2C1=O`: “inactive”; for `CN(C)C(=O)C[C@H]1C=C[C@@H](NC(=O)c2ccc(F)cc2)[C@@H](CO)O1`: “inactive”.
As for `CCCN(C)C[C@@H]1OCc2cnnn2CCCC(=O)N([C@H](C)CO)C[C@@H]1C`, the entry is “inactive”; as for `CC(C)NC(=O)N(C)C[C@@H]1Oc2c(cccc2N(C)C)C(=O)N([C@@H](C)CO)C[C@H]1C`, “active”; as for `COc1ccccc1-c1cnc2c(c1)C(=O)N([C@H](C)CO)C[C@H](C)[C@H](CN(C)Cc1cccnc1)O2`, “inactive”.
The same measure for `CCC(=O)N[C@H]1C=C[C@@H](CC(=O)NCC2CCCCC2)O[C@H]1CO`: “inactive”; for `COc1ccccc1-c1cnc2c(c1)C(=O)N([C@@H](C)CO)C[C@H](C)[C@H](CN(C)CC1CCOCC1)O2`: “inactive”; for `O=C(C[C@H]1C=C[C@@H](NC(=O)Nc2cc(F)ccc2F)[C@H](CO)O1)NCCCN1CCOCC1`: “inactive”.
On to `CO[C@@H]1CN(C)C(=O)c2cc(NC(=O)c3ccccc3F)ccc2OC[C@@H](C)N(CC2CC2)C[C@H]1C`, for which the compound was called inactive.
Turning to `CCCC#Cc1ccc2c(c1)O[C@@H](CN(C)CCC)[C@@H](C)CN([C@H](C)CO)S2(=O)=O`, the compound was called inactive.
With `CC(C)NC(=O)N(C)C[C@@H]1Oc2c(cccc2N(C)C)C(=O)N([C@H](C)CO)C[C@@H]1C`, the call was inactive.
As to `CNC[C@@H]1Oc2cc(C#CC3CCCC3)ccc2S(=O)(=O)N([C@@H](C)CO)C[C@@H]1C`, the compound was classed as inactive.
For the compound `COc1cc(S(=O)(=O)NCCN2CCOCC2)ccc1Br`, the compound was classed as inactive.
Consider `C[C@H](CO)N1C[C@H](C)[C@@H](CN(C)Cc2cccnc2)Oc2ncc(/C=C/c3ccccc3)cc2C1=O`, for which the compound was classed as inactive.
The same measure for `C[C@@H]1CN([C@H](C)CO)C(=O)c2cc(Br)cnc2O[C@@H]1CN(C)C(=O)C1CC1`: “inactive”; for `COCC(=O)Nc1ccc2c(c1)[C@H]1C[C@H](CC(=O)NCc3cccnc3)O[C@H](CO)[C@H]1O2`: “inactive”; for `CCCN(C)C[C@@H]1Oc2ncc(C#CC3CC3)cc2C(=O)N([C@H](C)CO)C[C@H]1C`: “inactive”.
With `CC(=O)N(C)C[C@H]1Oc2cc(C#Cc3ccccc3F)ccc2S(=O)(=O)N([C@H](C)CO)C[C@@H]1C`, the compound was called inactive.
As to `O=C(C[C@@H]1CC[C@@H](NC(=O)C2CC2)[C@@H](CO)O1)NCc1ccccc1Cl`, the compound was classed as inactive.
The same measure for `C[C@H](CO)N1C[C@H](C)[C@H](CN(C)C(=O)c2ccccc2)OCCCC[C@H](C)Oc2ccc(NS(C)(=O)=O)cc2C1=O`: “inactive”; for `Cc1ccccc1NS(=O)(=O)c1cccc(C(=O)Nc2ccccc2[N+](=O)[O-])c1`: “inactive”; for `O=C(NCC[C@H]1CC[C@@H](NC(=O)C2CCCCC2)[C@@H](CO)O1)c1ccc(F)cc1`: “inactive”.
With `CO[C@@H](CN(C)S(=O)(=O)c1ccc(F)cc1)[C@H](C)CN(C(=O)Nc1ccccc1F)[C@@H](C)CO`, the result was inactive.
For `O=C(C[C@@H]1C=C[C@H](NC(=O)CCN2CCCCC2)[C@H](CO)O1)NCc1ccc(Cl)c(Cl)c1`, the compound was classed as inactive.
On to `CN(C)C(=O)C[C@H]1C[C@@H]2c3cc(NC(=O)CC4CC4)ccc3O[C@@H]2[C@@H](CO)O1`, for which the result was inactive.
On to `O=C(CSc1nnc(-c2ccccc2)n1-c1ccccc1)c1ccc(F)cc1`, for which the result was inactive.
In the case of `O=C(O)/C(=C/C(=O)c1ccc(F)cc1)Nc1ccc2[nH]c(=O)[nH]c2c1`, the result was inactive.
In the case of `CO[C@@H]1CN(C)C(=O)c2ccc(NC(=O)C3CC3)cc2OC[C@@H](C)N(CC2CCOCC2)C[C@H]1C`, the outcome was inactive.
As to `Cc1ccc(Cc2cncc(O)c2)cc1S(=O)(=O)O`, the compound was classed as active.
The same measure for `CN(C)c1ccc2c(c1)[C@H]1C[C@H](CC(=O)NCc3ccc(Cl)cc3)O[C@H](CO)[C@H]1O2`: “inactive”; for `C[C@H]1CN([C@@H](C)CO)S(=O)(=O)c2ccc(C3=CCCCC3)cc2O[C@@H]1CN(C)Cc1ccccc1`: “inactive”.
Regarding `COc1cccc(-c2cnc3c(c2)C(=O)N([C@@H](C)CO)C[C@@H](C)[C@@H](CN(C)Cc2ccc(C(=O)O)cc2)O3)c1`, the result was inactive.
In the case of `C[C@H]1CN([C@@H](C)CO)S(=O)(=O)c2ccc(-c3ccccc3F)cc2O[C@H]1CN(C)C(=O)C1CC1`, the compound was classed as inactive.
As for `CN1CCN(CC(=O)Nc2sc3c(c2C#N)CCC(C(C)(C)C)C3)CC1` (stereo not drawn), the entry is “inactive”; as for `CC(=O)N[C@@H]1C=C[C@H](CC(=O)NCC2CCCCC2)O[C@H]1CO`, “inactive”; as for `CC(C)c1cn(CC[C@@H]2CC[C@@H](NC(=O)C3CCC3)[C@@H](CO)O2)nn1`, “inactive”.
For `Cc1cc(C)c(OCC(=O)Nc2cccnc2)c(Br)c1`, the result was inactive.
For the compound `O=C(C[C@@H]1C=C[C@@H](NC(=O)Nc2cccc(F)c2)[C@H](CO)O1)NCC1CCCCC1`, the compound was classed as inactive.
With `Cc1ccc(-c2ccc3c(c2)O[C@H](CN(C)C)[C@@H](C)CN([C@@H](C)CO)S3(=O)=O)cc1`, the compound was called inactive.
The same measure for `C[C@@H]1CN([C@H](C)CO)C(=O)c2cc(-c3cccc(F)c3)cnc2O[C@@H]1CN(C)C`: “inactive”; for `O=C(CSc1nccc(=O)[nH]1)Nc1cccc(Br)c1`: “inactive”; for `O=C(C[C@@H]1CC[C@H](NC(=O)C2CCC2)[C@@H](CO)O1)NC1CCCCC1`: “inactive”.
Take `C[C@@H]1CN([C@H](C)CO)C(=O)c2ccccc2-c2ccccc2CO[C@@H]1CN(C)S(=O)(=O)CC(F)(F)F`: the result was inactive.
Consider `CC(C)C#Cc1cnc2c(c1)C(=O)N([C@@H](C)CO)C[C@@H](C)[C@@H](CN(C)C(=O)c1cccc(F)c1)O2`, for which the call was inactive.
`C[C@@H]1CN([C@H](C)CO)C(=O)c2cc(C#CC3CCCC3)cnc2O[C@H]1CN(C)S(C)(=O)=O`: the compound was classed as inactive.
As for `CC(=O)N(C)C[C@H]1Oc2ncc(-c3cccc(F)c3)cc2C(=O)N([C@@H](C)CO)C[C@H]1C`, the entry is “inactive”; as for `COC(=O)C[C@@H]1C[C@H]2c3cc(NC(=O)NC4CCCC4)ccc3O[C@H]2[C@H](CO)O1`, “inactive”; as for `CN(C)C(=O)C[C@H]1CC[C@@H](NC(=O)C2CC2)[C@@H](CO)O1`, “inactive”.
With `C[C@H](CO)N1C[C@H](C)[C@H](CN(C)CC2CC2)Oc2cc(-c3ccc(F)cc3)ccc2S1(=O)=O`, the result was inactive.
As for `CCCNC(=O)C[C@@H]1C[C@@H]2c3cc(N(C)C)ccc3O[C@@H]2[C@H](CO)O1`, the entry is “inactive”.
`C[C@@H]1CN([C@H](C)CO)C(=O)c2cc(C#CC3CC3)cnc2O[C@@H]1CN(C)Cc1ccccn1`: the outcome was inactive.
For `COC(=O)C[C@H]1CC[C@H](NC(=O)c2ccccc2)[C@@H](CO)O1`, the outcome was inactive.
Turning to `COc1cccc(S(=O)(=O)N[C@H]2C=C[C@H](CC(=O)NC3Cc4ccccc4C3)O[C@@H]2CO)c1`, the call was inactive.
